Experimental data as given in PubChem BioAssay AID488895 (Broad Institute, 2010).
The campaign covered roughly 340,000 compounds. About 120 (0.035%) were called active. Only a selection was taken, and actives are over-represented in it overall. Unmarked numbers belong to inactive results.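 Rule for the calls: active = mean replicate inhibition at least 50% and at least half of replicates individually reaching 50%; inconclusive = only one of the two criteria met; inactive = neither criterion met.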

Assay: blockers of twin-arginine translocation in E. coli – MC4100, TorA-mCherry reporter, fluorescence, single point, primary screen (AID 488895);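 note: exported cargo escapes ClpAP degradation while cytoplasmic cargo is degraded and loses fluorescence; 0% = median of neutral control wells and 100% = median of NaSCN control wells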
Details: E. coli MC4100 TorA-mCherry Tat export, at 10 µM, hits give high values

SMILES	inhibition
O=C(O)CCc1nc2cc(Cl)ccc2n(Cc2ccccc2)c1=O	3.23%
COc1ccc(NC(=O)c2cc([N+](=O)[O-])ccc2NC(=O)CNC2CCCCC2C)c(OC)c1 (configuration not stated)	3.4%
COc1cccc(-c2ccc(SCC(=O)N3CCN(c4ccccc4)CC3)nn2)c1	2.75%
Cc1ccc(Cl)cc1NC(=O)COC(=O)C1CCCCC1	6.67%
CN(CC1CCCO1)S(=O)(=O)c1ccc(C(=O)Nc2ccc([N+](=O)[O-])cc2)cc1 (configuration not stated)	-6.82%
COc1ccc(C(=O)O)cc1S(=O)(=O)NC1CCN(Cc2ccccc2)CC1	-6.45%
CN1CCN(c2cc3c(cc2F)c(=O)c(C(=O)O)cn3CCF)CC1	81.7% (active)
OC(COc1ccc(F)cc1Cl)CN1CCc2ccccc2C1 (configuration not stated)	3.62%
Cc1nn(C)c(Oc2ccc(Cl)cc2)c1C=O	-0.515%
CC(N)C12CC3CC(CC(O)(C3)C1)C2 (configuration not stated)	-2.5%
O=C(NC(C(=O)NCCN1CCOCC1)C12CC3CC(CC(C3)C1)C2)C1CCCCC1 (configuration not stated)	6.49%
CC(OC(=O)c1ccc(-n2cnnn2)cc1)C(=O)NCc1ccccc1 (configuration not stated)	-2.55%
COc1ccc(C(=O)N/N=C(\C)CC(=O)Nc2ccc(Cl)cn2)cc1	-26.7%
COC(CCN(C)C)(c1ccccc1)c1ccccc1	-2.82%
C=CCn1c(SCc2c(C(=O)OC)sc(N)c2C(=O)OC)nnc1-c1ccc(Cl)cc1	0.305%
CC(C)C(=O)Nc1ccc2c(c1)oc1ccccc12	-2.62%
CCC(C)NC(=O)C1c2ccccc2C(=O)N1Cc1ccccc1 (configuration not stated)	-2.59%
CCOC(=O)N1CCC(N2Cc3cccc(C(=O)Nc4c(C)cccc4CC)c3C2=O)CC1	14.7%
C=CCn1c(SCC(=O)Nc2ccc(NC(C)=O)cc2)nc2sc(C)c(C)c2c1=O	-0.334%

SMILES	inhibition
CC1CCN(C(=S)NC2CC3CCC2C3)CC1 (configuration not stated)	-4.26%
Cc1ccc(S(=O)(=O)N2CCN(C(=O)COC(=O)CNC(=O)c3ccc(C(C)(C)C)cc3)CC2)c(C)c1	6.64%
CCC(C)Sc1nc(C)nc2c1c(=O)n(C)c(=O)n2C (configuration not stated)	-2.92%
O=C(NCCCN1CCN(c2ccc(F)cc2)CC1)Nc1ccc([N+](=O)[O-])cc1	10.8%
COCC(=O)N1CCc2ccc(NC(=O)c3ccccc3Cl)cc2C1	-8.59%
CC(C)[C@H](NC(=O)N1CCn2c1nc1ccccc12)C(=O)NC1CC1	3.55%
CCNC(=O)CC1C(=O)N(c2ccc(OC)cc2)C(=S)N1CCc1ccncc1 (configuration not stated)	5.06%
COC(=O)/C=C(\Oc1ccccc1)C1(O)CCCCC1	-5.03%
O=P(O)(CP(=O)(c1ccccc1)c1ccccc1)c1ccccc1O	-10.9%
CCN(CCn1cccn1)Cc1nc(-c2ccc(C(=O)OC)cc2)no1	0.0185%
COc1ccc(-c2nonc2NC(=O)c2oc3ccc(F)cc3c2C)cc1OC	-6.3%
COCCNc1nnc(SCC(=O)NNC(=O)c2ccco2)s1	3.66%
CC(=O)NC(=S)NNC(=O)c1ccc(Br)cc1	10.8%
O=C(c1cn(-c2ccccc2)nc1-c1cccnc1)N1CCN(S(=O)(=O)c2ccccc2F)CC1	7.82%
CCOC(=O)N1CCN(C(=O)c2ccccc2N(Cc2ccccc2)S(=O)(=O)c2ccc(OC)cc2)CC1	-2.32%
CCCn1c(C)cc(/C=C(\C#N)C(=O)OCC(=O)N(C)c2c(N)n(Cc3ccccc3)c(=O)[nH]c2=O)c1C	11%
Cc1cc(C(F)F)n2nc(C(=O)Nc3ccc(S(=O)(=O)NC45CC6CC(CC(C6)C4)C5)cc3)nc2n1	10.1%
O=C(NCc1ccc(Cl)cc1)c1cc2c(nc3sccn32)s1	-1.5%
CC(=O)Nc1ccc(OCCC[n+]2cccc(C(=O)[O-])c2)cc1	0.863%

SMILES	inhibition
Cc1ccc(NC(=O)CN(C)C(=O)c2ccc(Cl)c(S(=O)(=O)NCc3ccco3)c2)cc1	-9.55%
O=C(COC(=O)c1ccc(N2CCCC2=O)cc1)c1ccc(OC(F)F)cc1	6.18%
CC(CCN1CCN=C1N(C)C)c1ccccc1 (configuration not stated)	1.28%
COc1ccc(COCCN2CCN(S(=O)(=O)c3ccccc3)CCC2=O)cc1	1.02%
CCOc1ccc(CCNC(=O)C2CCN(c3ccc(N4CCOCC4)nn3)CC2)cc1OCC	-3.82%
COc1ccccc1N1CCN(C(=O)C2Cc3ccccc3CN2C(=O)c2ccco2)CC1 (configuration not stated)	-8.37%
O=C1OCC2=C1C(c1ccc(Cl)cc1)c1cc3c(cc1O2)OCO3 (configuration not stated)	2.92%
CC1CN(C(=S)Nc2ccccc2F)CC(C)O1 (configuration not stated)	6.69%
CC1(C)C(=O)CCC2(C)C1=CCC1C2C(=O)CC2(C)C1CCC2(O)C(=O)CO (configuration not stated)	-1.57%
COCCCC1CCN(C(=O)C2CCC(=O)N(C3CCCCCC3)C2)CC1 (configuration not stated)	1.02%
Cc1noc(C)c1COc1cccc(C(=O)Nc2cccnc2)c1	11.3%
CCC(=O)N1c2ccccc2NC2=C(C(=O)CCC2)C1c1ccco1 (configuration not stated)	-4.89%
C=C1c2c(Cl)ccc(O)c2C(O)=C2C(=O)[C@]3(O)C(O)=C(C(N)=O)C(=O)[C@@H](N(C)C)[C@@H]3[C@@H](O)C12 (some centres not stated)	28.9%
Cc1ccc(/C=N/NC(=O)COc2ccccc2-c2ccccc2)cc1	0.565%
Cc1cc(C)c(OCCN2CC(C)OC(C)C2)c(Br)c1 (configuration not stated)	24.1%
COc1cc(C2CC(=O)Oc3cc(OC)c(OC)c(OC)c32)cc(OC)c1OC (configuration not stated)	0.529%
Cn1c(SCC(=O)N2CCCC2)nnc1-c1ccc2c(c1)OCO2	-0.749%
CC1(C)O[C@@H]2[C@H](O1)[C@@H](COS(=O)(=O)O)O[C@H]2n1ccc(=O)[nH]c1=O	-1.01%
CCN1CCN(C(=O)N[C@@H](C(=O)N[C@@H]2C(=O)N3C(C(=O)O)=C(CSc4nnnn4C)CS[C@H]23)c2ccc(O)cc2)C(=O)C1=O	-0.914%
